Shown are actives, neighbours in structure and some others; about 12% of the full set was active somewhere.
JMJD2A Tudor – blocks the human JMJD2A Tudor domain | O75164 | 4.4% of 390,000 active | AlphaScreen JMJD2A-Tudor / H3K4me3 peptide binding | Potency, µM (top dose mostly 114 µM), without a hit: at the highest dose activity change, negative = inhibition, most hits filed as inhibitors; note: % is set by controls: 0 for no effect and ±100 for the full control effect; nearly all actives have a fitted effect of over 50% in size
Sfp inh – Sfp phosphopantetheinyl transferase inhibition | Biochemical Sfp PPTase activity, qHTS | Potency, µM, for the others: largest response in the series, negative = inhibition, actives largely listed as inhibitors | 3.5% of 310,000 active | Q9F4F7;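 note: the enzyme is Sfp with the accession as filed and its product quenches rhodamine fluorescence; 0% = enzyme reaction without inhibitor and -100% = no enzyme wells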
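Fluorescence-quenching assay with 15 nM Sfp, 5 uM rhodamine-CoA and 12.5 uM BHQ-2-labelled ybbR peptide in pH 7.6 Hepes/MgCl2 buffer. Enzyme was pre-incubated with compound for 15 min at room temperature. Rate was taken from the 30-min fluorescence change (525/598 nm).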
G9a block – G9a (human) methyltransferase inhibition; 8.8% of 350,000 active; G9a H3K9 monomethylation, AlphaScreen, 2 h; Potency, µM (titrated, usually from 102 µM), for inactives: at the top dose activity, negative = inhibition, actives largely listed as inhibitors; Q96KQ7; AID 504332; note: % is set by controls: 0 for no effect and ±100 for the full control effect; nearly all actives have a fitted effect of over 75% in size
Target sequence (Q96KQ7 913-1193 limits assumed): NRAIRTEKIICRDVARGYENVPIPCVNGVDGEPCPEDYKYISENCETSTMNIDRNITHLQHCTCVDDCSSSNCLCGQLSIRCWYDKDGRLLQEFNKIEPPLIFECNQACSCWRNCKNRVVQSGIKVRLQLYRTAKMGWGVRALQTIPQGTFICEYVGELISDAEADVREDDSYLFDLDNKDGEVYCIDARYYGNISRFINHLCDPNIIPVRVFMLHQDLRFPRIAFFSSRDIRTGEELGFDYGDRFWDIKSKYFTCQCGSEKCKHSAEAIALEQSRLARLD
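Compounds were preincubated with 20 nM G9a for 15 min, after which biotinylated H3K9 peptide (500 nM) and SAM (20 uM) started a 2 h room-temperature reaction. Monomethylated product was quantified by antibody-based AlphaScreen chemiluminescence.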
HP1b chromo inh – inhibitors of HP1-beta chromodomain binding to methylated histone tails. P83916. AlphaScreen HP1-beta / biotin-H3K9me3 peptide binding. Potency, µM (titrated, usually from 114 µM), inactives show at the top dose activity change, negative = inhibition, actives largely listed as inhibitors. 0.56% of 390,000 active. AID 540317; note: nearly all actives have a fitted effect of over 70% in size
Target sequence (P83916 whole entry, looked up): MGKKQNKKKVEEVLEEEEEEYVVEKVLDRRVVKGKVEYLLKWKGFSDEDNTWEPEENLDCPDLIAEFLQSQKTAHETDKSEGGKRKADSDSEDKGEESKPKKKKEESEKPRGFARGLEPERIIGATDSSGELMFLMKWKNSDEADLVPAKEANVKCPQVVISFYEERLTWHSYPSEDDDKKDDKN
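HP1-beta protein (50 nM final) preincubated 30 min at room temperature with biotinylated H3(1-18)K9me3 peptide (50 nM) in PBS pH 7.4, 0.01% Tween-20, then compound added for 30 min. AlphaScreen streptavidin donor/nickel chelate acceptor beads (10 ug/mL final), 30 min dark, luminescence read.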
TDP1 inh – blocks human tyrosyl-DNA phosphodiesterase 1. Q9NUW8. recombinant TDP1, AlphaScreen DNA substrate cleavage. Potency, µM (highest dose often 130 µM), inactives show at the top dose activity change, negative = inhibition, actives largely listed as inhibitors. 0.28% of 350,000 active; note: % is set by controls: 0 for no effect and ±100 for the full control effect; nearly all actives have a fitted effect of over 40% in size
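Recombinant human Tdp1 (E. coli-expressed, 1 nM final) preincubated with compounds 15 min at room temperature, then 5'-biotin/3'-phosphotyrosine-FITC DNA substrate (15 nM final) added for 5 min. AlphaScreen beads (10 ug/ml final) added 10 min; cleavage lowers signal.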
BAZ2B inh – blocks human BAZ2B; Q9UIF8; AlphaScreen BAZ2B-H3K14Ac peptide displacement; Potency, µM (top dose mostly 114 µM), for inactives: at the top dose activity change, negative = inhibition, usual class: inhibitors; 4.4% of 360,000 active; note: % is set by controls: 0 for no effect and ±100 for the full control effect; nearly all actives have a fitted effect of over 60% in size
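AlphaScreen displacement of biotin-H3(5-23)K14Ac peptide (50 nM final) from BAZ2B (50 nM final) in PBS pH 7.4, 0.01% Tween-20; complex preformed 30 min RT, then compounds (top 110 uM) 30 min RT, beads 20 min dark.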
* = called active by the depositor; [ ] = remark or other dose. Calls come from the whole dose curve; as a rule, active = well fitted curve in the direction sought with a large enough effect; inconclusive = small, poorly fitted or top-dose-only effect, or another doubt; inactive = no such curve, though single readings can be large; an effect the other way counts as inactive or inconclusive. Potency is the fitted concentration of half-maximal effect.

`O=C(O)c1cnn(-c2nc(-c3cccc(F)c3)cs2)c1C(F)(F)F` gave JMJD2A Tudor -17%[11.4 µM], Sfp inh 11%, G9a block 50µM*, HP1b chromo inh 25%, TDP1 inh -3% and BAZ2B inh -38%.
For CCn1c(O)c(/C=C/C=C/C=Nc2ccccc2)sc1=S the results were JMJD2A Tudor inconclusive, Sfp inh inconclusive, G9a block 14µM*, HP1b chromo inh inconclusive, TDP1 inh 8% and BAZ2B inh inconclusive.
`CCOc1ccc(-n2nc3cc(C)c(NC(=O)c4cc(OCC)c(OCC)c(OCC)c4)cc3n2)cc1` gave JMJD2A Tudor -2%, G9a block 7%[59 µM], HP1b chromo inh 38% and BAZ2B inh 0%.
COc1cccc(OC)c1C(=O)Nc1ccc(N2CCCC2)cc1 was read as JMJD2A Tudor inconclusive, Sfp inh 9%, G9a block 13µM*, HP1b chromo inh -13% and BAZ2B inh inconclusive.
CCOC(=O)c1cc2c(=O)n3ccccc3nc2n(Cc2ccco2)c1=NC(=O)c1cccc(OC)c1 was read as JMJD2A Tudor -7%, Sfp inh 28µM*, G9a block -24%, HP1b chromo inh 13%, TDP1 inh -3% and BAZ2B inh -15%.
CN1CCN(C2Cc3ccccc3Sc3ccc(Cl)cc32)CC1 (centres undefined) was read as JMJD2A Tudor 79µM*, Sfp inh -23%, G9a block inconclusive, HP1b chromo inh -25%, TDP1 inh 19%[56.1 µM] and BAZ2B inh -37%.
Screening CCCN1Cc2cccc(C(=O)Nc3ccccc3F)c2C1=O returned JMJD2A Tudor -3%, G9a block 3%[59 µM], HP1b chromo inh 22%, TDP1 inh 6% and BAZ2B inh 8%.
For O=C(/C=C/c1ccc(Br)o1)OCc1ccccc1 the results were JMJD2A Tudor 139%, Sfp inh -11%, G9a block 14%[59 µM], HP1b chromo inh 182%, TDP1 inh -9% and BAZ2B inh 92%.
Screening O=C1CSC(=S)N1/N=C/c1ccc(C(F)(F)F)cc1 returned JMJD2A Tudor -31%, Sfp inh -5%, G9a block 79µM*, HP1b chromo inh 12% and BAZ2B inh -15%.
Screening O=C(Cn1ccc([N+](=O)[O-])n1)Nc1ccccn1 returned JMJD2A Tudor 1%, Sfp inh 11%, G9a block -6%, HP1b chromo inh 21%, TDP1 inh 0% and BAZ2B inh 0%.
`COc1cccc(N2CCN(C(=O)c3oc4ccccc4c3NC(=O)CCc3cc(OC)no3)CC2)c1` gave JMJD2A Tudor inconclusive, Sfp inh -3%, G9a block 56µM*, HP1b chromo inh 3%, TDP1 inh 7% and BAZ2B inh inconclusive.
Screening CCCCCn1nnc2c(=O)oc3ccccc3c21 returned JMJD2A Tudor -7%, Sfp inh 2%, G9a block 29%, HP1b chromo inh 37%, TDP1 inh 2% and BAZ2B inh -3%.
`COc1ccccc1C1/C(=C(/O)c2ccccc2)C(=O)C(=O)N1CC(C)C` (centres undefined) gave JMJD2A Tudor inconclusive, Sfp inh 4%, G9a block inconclusive, HP1b chromo inh 12%, TDP1 inh -3% and BAZ2B inh 1%.
Screening CC1CCCN(C(=O)C2CC(=O)N(c3ccc(Cl)cc3)C2)C1 (centres undefined) returned JMJD2A Tudor -21%, Sfp inh -7%, G9a block 45µM*, HP1b chromo inh -20%, TDP1 inh 2% and BAZ2B inh -3%.
For COc1cc(OC)c2c(C)cc(=O)oc2c1C(CCN1CCN(c2ccccc2)CC1)c1ccc2c(c1)OCO2 (centres undefined) the results were JMJD2A Tudor 28µM*, Sfp inh -5%, G9a block -5%[12.7 µM], HP1b chromo inh inconclusive, TDP1 inh 11% and BAZ2B inh 25µM*.
Screening Cc1c(C)c2ccc(OC(C)C(=O)N3CC[C@@]4(O)CCCC[C@H]4C3)cc2oc1=O (some centres undefined) returned JMJD2A Tudor 0%, Sfp inh 15%, G9a block 1%[12.7 µM], HP1b chromo inh 24% and BAZ2B inh inconclusive.
Screening O=C(O)Cc1ccc(O)c(O)c1 returned JMJD2A Tudor 56µM*, Sfp inh 40µM*, G9a block 0.24µM*, HP1b chromo inh inconclusive, TDP1 inh inconclusive and BAZ2B inh -8%.
Oc1ccc(/C=N/Nc2ccc(C(F)(F)F)cn2)cc1 was read as JMJD2A Tudor -12%, Sfp inh 0%, G9a block 0%, HP1b chromo inh 34%, TDP1 inh 2% and BAZ2B inh -16%.
`O=C(NNS(=O)(=O)c1ccc(F)cc1)c1ccccc1F` gave JMJD2A Tudor -13%, Sfp inh 10%, G9a block 26%, HP1b chromo inh 29%, TDP1 inh 6% and BAZ2B inh -4%.
Screening C[C@H](O)CO[C@H]1[C@H]2O[C@H]3[C@H](O)[C@@H](O)[C@@H](O[C@H]4[C@H](O)[C@@H](O)[C@@H](O[C@H]5[C@H](O)[C@@H](O)[C@@H](O[C@H]6[C@H](O)[C@@H](OC[C@H](C)O)[C@@H](O[C@H]7[C@H](O)[C@@H](OC[C@H](C)O)[C@@H](O[C@H]8[C@H](O)[C@@H](O)[C@@H](O[C@@H]([C@@H]1O)[C@@H](CO)O2)O[C@@H]8CO)O[C@@H]7CO)O[C@@H]6CO)O[C@@H]5CO)O[C@@H]4CO)O[C@@H]3CO returned Sfp inh 8% and TDP1 inh 6%[56.1 µM].
Screening O=C(O)c1ccc(N/N=C/c2ccc(C(F)(F)F)cc2)cc1 returned JMJD2A Tudor -35%, Sfp inh -1%, G9a block 35µM*, HP1b chromo inh -7%, TDP1 inh 2% and BAZ2B inh inconclusive.
CCOC(=O)c1ccccc1NC(=O)C1CC(=O)N(C(C)(C)C)C1 (centres undefined) was read as JMJD2A Tudor inconclusive, Sfp inh 18%, G9a block 25%, HP1b chromo inh 18% and BAZ2B inh 1%.
Cc1ccc(C)c(N2CCN(C(=O)c3cnn(-c4ccccc4Cl)c3C3CCN(C(=O)OC(C)(C)C)CC3)CC2)c1 was read as JMJD2A Tudor -24%, G9a block -36%[59 µM], HP1b chromo inh 13%, TDP1 inh 0% and BAZ2B inh 1%[57.1 µM].
O=C(/C=C/NCC(=O)c1ccccc1)c1ccc(Br)cc1 was read as JMJD2A Tudor -32%, Sfp inh -29%, G9a block 6.3µM*, HP1b chromo inh 22%, TDP1 inh 4% and BAZ2B inh -35%.
For NS(=O)(=O)c1ccc(CCNC(=O)CN2CCN(S(=O)(=O)c3ccccc3F)CC2)cc1 the results were JMJD2A Tudor -23%, HP1b chromo inh -1% and TDP1 inh 0%.
`CC(=O)Oc1ccc(N2C(=O)C3C4C=CC(CO)(O4)C3C2=O)cc1` (centres undefined) gave JMJD2A Tudor 45µM*, Sfp inh 16µM*, G9a block 1µM*, HP1b chromo inh inconclusive, TDP1 inh 7% and BAZ2B inh 14%.
Screening O=C(O)c1cccc(-n2sc3ccccc3c2=O)c1 returned JMJD2A Tudor 2.8µM*, G9a block 7%[0.501 µM], HP1b chromo inh 73%, TDP1 inh 0% and BAZ2B inh 8.9µM*.
